The list is not random: actives were taken first. Their share in the collection is about 3.5%.
Anthrax LF inh2 = Bacillus anthracis LF protease inhibitors, primary screen, biochemical, multiplex microsphere, MLPCN library; inhibition, % at 10 µM; Lethal factor (Bacillus anthracis), P15917; AID 588501, 2011; multiplex microsphere protease cleavage assay; 360,000 compounds, 0.12% hits
Target sequence (P15917 whole entry, looked up): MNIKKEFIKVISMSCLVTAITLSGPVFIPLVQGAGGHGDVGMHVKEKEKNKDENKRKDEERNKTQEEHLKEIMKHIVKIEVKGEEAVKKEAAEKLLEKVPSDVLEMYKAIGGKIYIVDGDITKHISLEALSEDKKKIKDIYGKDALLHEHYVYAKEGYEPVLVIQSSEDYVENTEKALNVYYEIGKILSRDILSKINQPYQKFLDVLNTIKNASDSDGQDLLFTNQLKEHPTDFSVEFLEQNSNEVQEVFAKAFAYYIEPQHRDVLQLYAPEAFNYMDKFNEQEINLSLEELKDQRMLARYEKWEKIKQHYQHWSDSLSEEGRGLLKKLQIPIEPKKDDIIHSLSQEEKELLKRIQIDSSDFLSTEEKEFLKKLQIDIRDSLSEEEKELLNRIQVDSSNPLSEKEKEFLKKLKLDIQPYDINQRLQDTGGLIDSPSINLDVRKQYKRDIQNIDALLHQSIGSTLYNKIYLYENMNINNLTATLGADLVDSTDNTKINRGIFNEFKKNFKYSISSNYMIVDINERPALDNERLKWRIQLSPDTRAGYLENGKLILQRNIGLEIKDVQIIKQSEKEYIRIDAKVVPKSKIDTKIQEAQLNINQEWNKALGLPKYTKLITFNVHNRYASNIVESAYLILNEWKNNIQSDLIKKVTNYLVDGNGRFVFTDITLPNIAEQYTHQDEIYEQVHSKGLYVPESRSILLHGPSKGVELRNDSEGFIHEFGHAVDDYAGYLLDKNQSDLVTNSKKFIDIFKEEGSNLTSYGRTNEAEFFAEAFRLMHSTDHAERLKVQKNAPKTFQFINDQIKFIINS
Autofluor counter = counter-screen for toxin protease inhibitors: compound fluorescence | fluorescence intensity (no concentration beside the values) | 360,000 compounds, 3.1% hits | compound autofluorescence counterscreen, microsphere flow cytometry; hits give high values; in the data active means fluorescence intensity above about 16000; inconclusive means no clear call, values can overlap the other calls
BoNT F protease = BoNT/F light chain protease inhibitors, primary screen, biochemical, flow cytometry, MLPCN library; AID 588497, 2011; 360,000 compounds, 0.22% hits; Multiplex microsphere protease cleavage assay; inhibition, % at 10 µM; in the data active means inhibition above about 35%, passing the limit was not always enough; inconclusive means no clear call, values can overlap the other calls
BoNT-A LC inh2 = BoNT/A light chain protease inhibitors, primary screen, biochemical, flow cytometry, MLPCN library. Botulinum neurotoxin type A light chain protease (Clostridium botulinum A str. ATCC 3502). multiplex microsphere protease substrate cleavage. inhibition, % at 10 µM. 360,000 compounds, 0.17% hits. AID 588499, 2011
A number is an active result. Unless noted, no stated cut-off is given here; in the data, active means inhibition above about 30%; inconclusive means no clear call, values can overlap the other calls; inactive means below that.

What do the screens show for `CC(C(=O)NC(=O)NC1CCCCC1)N1CCN(C(c2ccccc2)c2ccccc2)CC1` (centres undefined)?
Anthrax LF inh2: inactive; Autofluor counter: 16823; BoNT F protease: inactive; BoNT-A LC inh2: inactive

Results for CCOC(=O)N1CCN(c2c(NCCN3CCN(Cc4ccccc4)CC3)c(=O)c2=O)CC1 ?
Anthrax LF inh2: inactive; Autofluor counter: inactive; BoNT F protease: inactive; BoNT-A LC inh2: inactive

Results for COc1cc(C=C2CCCC(=Cc3ccc(OCC4CO4)c(OC)c3)C2=O)ccc1OCC1CO1 (centres undefined) ?
Anthrax LF inh2: inactive; Autofluor counter: inactive; BoNT F protease: inactive; BoNT-A LC inh2: inactive

Results for CCOC(=O)N1CCC(=NNS(=O)(=O)c2cccc([N+](=O)[O-])c2)CC1 ?
Anthrax LF inh2: inactive; Autofluor counter: 22772; BoNT F protease: inactive; BoNT-A LC inh2: inactive

Results for COc1ccccc1C(=O)Nc1c(C)n(C)n(-c2ccccc2)c1=O ?
Anthrax LF inh2: inactive; Autofluor counter: 22949; BoNT F protease: inactive; BoNT-A LC inh2: inactive

How did C=C(C)CSc1nnc(-c2ccc(OC)c(OC)c2)n1N do in these assays?
Anthrax LF inh2: inactive; Autofluor counter: inactive; BoNT F protease: inactive; BoNT-A LC inh2: inactive

Results for O=C(Nc1nccs1)C1(c2ccc(Cl)cc2)CC1 ?
Anthrax LF inh2: inactive; Autofluor counter: inactive; BoNT F protease: inactive; BoNT-A LC inh2: inactive

What do the screens show for `Cc1ccccc1C1(O)c2ccccc2-c2ccccc21`?
Anthrax LF inh2: inactive; Autofluor counter: inactive; BoNT F protease: inactive; BoNT-A LC inh2: inactive

What do the screens show for `Cc1ccccc1-n1c(=O)/c(=C\c2ccco2)s/c1=C(/C#N)C(=O)Nc1ccccc1`?
Anthrax LF inh2: inactive; Autofluor counter: 20678; BoNT F protease: inactive; BoNT-A LC inh2: inactive

Results for CCN1CCN(C(=O)c2ccccc2N(Cc2ccccc2)S(=O)(=O)c2ccc(C)cc2)CC1 ?
Anthrax LF inh2: inactive; Autofluor counter: 21954; BoNT F protease: inactive; BoNT-A LC inh2: inconclusive

What do the screens show for `Cn1sc(NC(=O)c2cccc(Cl)c2)nc1=O`?
Anthrax LF inh2: inactive; Autofluor counter: 22807; BoNT F protease: inactive; BoNT-A LC inh2: inactive

How did O=c1[nH]c(=O)n(Cc2ccccc2)c(O)c1C=NCCCn1ccnc1 do in these assays?
Anthrax LF inh2: inactive; Autofluor counter: inactive; BoNT F protease: inactive; BoNT-A LC inh2: inactive

Results for O=C1C=C(NCC2CCCO2)C2(CCCCC2)O1 (centres undefined) ?
Anthrax LF inh2: inactive; Autofluor counter: 19832; BoNT F protease: inactive; BoNT-A LC inh2: inactive

What do the screens show for `Cc1ccc(O)c(-c2cc(C(F)(F)F)[nH]n2)c1`?
Anthrax LF inh2: inactive; Autofluor counter: 21889; BoNT F protease: inactive; BoNT-A LC inh2: inconclusive

Results for Cc1ccsc1C1Nc2ccc3ncccc3c2C2=C1C(=O)CC(C)(C)C2 (centres undefined) ?
Anthrax LF inh2: inactive; Autofluor counter: 16347; BoNT F protease: inactive; BoNT-A LC inh2: inconclusive

What do the screens show for `CSc1ccccc1C(=O)NCCCOC(C)C`?
Anthrax LF inh2: inactive; Autofluor counter: 21738; BoNT F protease: inactive; BoNT-A LC inh2: inactive

What do the screens show for `O=C(NCc1cccnc1)c1sc2ccccc2c1Cl`?
Anthrax LF inh2: inactive; Autofluor counter: 24841; BoNT F protease: inactive; BoNT-A LC inh2: inconclusive

How did Cc1nn(C(C)c2n[nH]c(=S)n2-c2cccc(Cl)c2)c(C)c1[N+](=O)[O-] (centres undefined) do in these assays?
Anthrax LF inh2: inactive; Autofluor counter: 18732; BoNT F protease: inactive; BoNT-A LC inh2: inactive

What do the screens show for `COc1ccc(OP(=O)(Nc2ccccc2)Nc2ccccc2)cc1`?
Anthrax LF inh2: inactive; Autofluor counter: 17088; BoNT F protease: inactive; BoNT-A LC inh2: inactive

How did COc1ccc(NC(=O)c2cc(C3CCCCN3S(=O)(=O)c3cn(C)cn3)on2)c(C)c1 (centres undefined) do in these assays?
Anthrax LF inh2: inactive; Autofluor counter: inactive; BoNT F protease: inactive; BoNT-A LC inh2: inactive

Results for COc1ccccc1OC(C)C(=O)O (centres undefined) ?
Anthrax LF inh2: inactive; Autofluor counter: 20529; BoNT F protease: inactive; BoNT-A LC inh2: inactive

How did COc1cccc(S(=O)(=O)N(C)C[C@H]2OCc3cnnn3CCCC(=O)N([C@H](C)CO)C[C@@H]2C)c1 do in these assays?
Anthrax LF inh2: inactive; Autofluor counter: inactive; BoNT F protease: inactive; BoNT-A LC inh2: inactive

What do the screens show for `O=S1(=O)C[C@H](N2CCCC2)[C@@H](COCc2ccccc2)N1`?
Anthrax LF inh2: inactive; Autofluor counter: inactive; BoNT F protease: inactive; BoNT-A LC inh2: inactive
